# This is a sample that favours compounds with a hit; in the whole collection about 21% have one here.
# DT40 TDP1 CPT: growth inhibition of DT40 Tdp1-/-;hTDP1 cells with camptothecin (screen for TDP1 inhibitors) | chicken DT40 Tdp1-/-;hTDP1 cells + 20 nM CPT, ATP luminescence, 48 h | Potency, µM (doses to about 46.2 µM), without a hit: at the highest dose activity change, negative = growth inhibition, most hits filed as inhibitors | hit rate 12% among 420,000; note: potency is the fitted concentration of half-maximal effect; nearly all actives have a fitted effect of over 55% in size
#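 Chicken DT40 Tdp1-/- cells stably complemented with human TDP1 were seeded at 400 cells/well in medium containing 20 nM camptothecin, exposed to pin-transferred compounds, and grown at 37 °C for at least 48 hr. Viability was read as ATP luminescence.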
# IL1B secr inh: inflammasome signaling inhibition, IL-1 beta readout. THP-1 LPS/ATP IL-1B secretion, AlphaLISA, 16 h; hits give low values. activity change, % at 57.5 µM. hit rate 4.7% among 360,000. AID 743279; in the data active = activity change below about -50%; inconclusive = mostly about -30% to -49%
#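 THP-1 cells pretreated 1 hr with compounds (up to 57.5 uM final), then stimulated with LPS (250 ng/mL final) plus ATP (1.25 mM final); secreted IL-1B measured by AlphaLISA after 16 hr, decreased signal indicating inhibition.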
# VP16 counter: inhibits Gal4-VP16 luciferase reporter, ROR gamma counter-screen; Drosophila S2 Gal4-VP16 UAS-luciferase, luminescence, 20 h; hit rate 3.5% among 310,000; Potency, µM (series often up to 53.6 µM), for inactives: top-dose activity, negative = inhibition, hits mostly inhibitors;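 note: Gal4-VP16 expression switched on by copper sulfate through the metallothionein promoter; potency is the fitted concentration of half-maximal effect; nearly all actives have a fitted effect of over 50% in size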
# TDP1 cell noCPT: qHTS for Inhibitors of human tyrosyl-DNA phosphodiesterase 1 (TDP1): qHTS in cells in absence of CPT | DT40 Tdp1-/- hTDP1 cells, no CPT, ATP luminescence, 48 h | Potency, µM (series often up to 46.2 µM), inactives show top-dose activity change, negative = growth inhibition, most hits filed as inhibitors | hit rate 15% among 420,000 | AID 686978, 2013; note: potency is the fitted concentration of half-maximal effect; nearly all actives have a fitted effect of over 55% in size
#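 Compound effects on proliferation are scored in DT40 Tdp1-/-;hTDP1 cells in the absence of CPT. ATP levels (CellTiter-Glo luminescence) are recorded after a ≥48 hr, 37 °C incubation.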
# RORgamma inh: inhibitors of mouse ROR gamma transcriptional activity; Drosophila S2 Gal4-RORgamma UAS-luciferase reporter, 20 h; Potency, µM (highest dose often 53.6 µM), without a hit: at the top dose activity change, negative = inhibition, most hits filed as inhibitors; hit rate 5.4% among 310,000; AID 2551; note: potency is the fitted concentration of half-maximal effect; nearly all actives have a fitted effect of over 60% in size
# Target sequence (P51450 whole entry, looked up, the tested form may be a part): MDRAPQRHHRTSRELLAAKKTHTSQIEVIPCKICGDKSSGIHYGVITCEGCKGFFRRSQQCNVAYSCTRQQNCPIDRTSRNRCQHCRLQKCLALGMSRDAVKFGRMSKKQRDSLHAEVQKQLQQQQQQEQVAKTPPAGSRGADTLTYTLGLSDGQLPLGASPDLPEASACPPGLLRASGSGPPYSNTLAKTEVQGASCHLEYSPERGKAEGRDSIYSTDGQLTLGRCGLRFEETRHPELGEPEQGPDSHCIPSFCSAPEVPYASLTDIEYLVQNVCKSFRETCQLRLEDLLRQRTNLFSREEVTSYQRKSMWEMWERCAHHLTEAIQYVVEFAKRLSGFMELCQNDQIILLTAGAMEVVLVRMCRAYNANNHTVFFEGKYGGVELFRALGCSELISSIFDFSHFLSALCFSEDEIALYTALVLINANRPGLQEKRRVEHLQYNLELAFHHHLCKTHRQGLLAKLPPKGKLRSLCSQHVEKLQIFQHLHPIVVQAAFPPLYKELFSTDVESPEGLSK
#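 Compounds are pin-transferred onto Drosophila Schneider cells expressing a copper-inducible Gal4–ROR gamma transactivation domain fusion. After 1 hr, copper sulfate is added to 700 uM final; luciferase is read 20 hr later.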
# ELG1 DNA repair: ELG1-dependent DNA repair inhibition; HEK293T ELG1-luciferase reporter, luminescence, 16 h; DNA damage induced by 5-fluorouridine; Potency, µM (series often up to 46.1 µM), without a hit: at the highest dose activity change, negative = inhibition, usual class: inhibitors; hit rate 2.3% among 330,000; note: potency is the fitted concentration of half-maximal effect; nearly all actives have a fitted effect of over 55% in size
#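 In this reporter screen, reduction of luminescence relative to DMSO vehicle indicated activity. Compounds and 5-fluorouridine were added together to 2,000 cells per well, incubated for 16 hr at 37 °C, then developed with ONE-Glo.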
# * marks the source's active call; other numbers are inactive results; ? = inconclusive; / = no result shown; ! = a repeat was not active; [ ] = remark or other dose. Unless noted, calls come from the whole dose curve; as a rule, active = well fitted curve in the direction sought with a large enough effect; inconclusive = small, poorly fitted or top-dose-only effect, or another doubt; inactive = no such curve, though single readings can be large; an effect the other way counts as inactive or inconclusive. % is set by controls: 0 for no effect and ±100 for the full control effect.
SMILES,DT40 TDP1 CPT,IL1B secr inh,VP16 counter,TDP1 cell noCPT,RORgamma inh,ELG1 DNA repair
COc1ncc2nc(-c3ccccc3)c(=O)n(CCc3ccccc3)c2n1,0.9%,/,-4.4%,3.5%,12.8%,/
CCN(CC)CC(=O)Nc1cccc(S(=O)(=O)N2CCCC2)c1,-26.4%,4.6,3.4%,?,31.1%,1.6%
NC(=O)CSc1nc2c(c(=O)n1-c1ccccc1)C1(CCCCC1)Cc1ccccc1-2,?,-53.2*,-10.2%,?,-22.6%,?
Cc1onc(-c2c(F)cccc2Cl)c1C(=O)Nc1ccc(S(=O)(=O)N2CCOCC2)cc1,-24.6%,-6.9,/,?,/,11.6%
CSc1nc2ccc(NC(=O)CS(=O)(=O)c3ccccc3)cc2s1,-7.6%,-22.1,/,?,/,/
CCCCNS(=O)(=O)CCNCCc1ccccc1,34.6%,36.3,/,-17.0%,/,?
CCN(c1cccc(C)c1)S(=O)(=O)c1ccc2c3c(cccc13)C(=O)N2,?,0.0,-9.6%,11.2µM*,13.9%,?
COc1cc(NC(=O)C23CC4CC(C2)CC(n2cnc([N+](=O)[O-])n2)(C4)C3)cc(OC)c1,?,-19.3,7.7%,?,13.0%,-14.0%
CC(CC(=O)Nc1nc2ccccc2[nH]1)n1ccnc1 (stereo not given),18.4%,15.7,-0.6%,8.6%,3.9%,16.7%
O=C(Oc1ccccc1)N1CCC2(CC1)CN(c1ccncc1)C2,13µM*,/,2.1%,10.3µM*,-19.8%,/
O=C(NC1CCCCC1)c1cccc(OCc2ccccc2)c1,?,-73.6*,-6.9%,?,13.8%,-1.9%
Nc1c(C(=O)Nc2ccc(S(=O)(=O)N3CCCC3)cc2)sc2nc3ccc(OC(F)(F)F)cc3cc12,9.2µM*,-96.8*,10µM*,18.4µM*,15.8µM*,?
Cc1cc2c(cc1C)C(=O)NC(C)(C)C2,-25.3%,-6.8,-12.2%,-28.4%,-22.5%,/
O=C(N/N=C/c1ccc(O)c(O)c1O)/C(=C/c1ccc([N+](=O)[O-])cc1)NC(=O)c1ccccc1,4.61µM*,20.0,-5.2%,5.8µM*,-38.0%,?
COc1cccc(Oc2nc(N)ncc2[N+](=O)[O-])c1,-18.9%,-73.1*,-0.8%,-17.7%,-26.5%,-2.2%
Cc1ccc2cc3cc(C(=O)N4CCN(c5ccccc5)CC4)oc3nc2c1,-3.0%,/,/,?,/,/
COCCNC(=O)c1ccc2c(c1)N(Cc1c(F)cccc1Cl)C(=O)c1ccccc1S2,-26.6%,/,/,20.6µM*,/,/
COc1cc2c(cc1NC(=O)c1ccncc1)oc1ccccc12,?,-17.3,2.2%,20.6µM*,?,?
COc1cc(OC)cc(C(=O)NC(=S)NNC(=O)[C@H]2C[C@@H]2c2ccccc2)c1,?,43.2,?,18.4µM*,14.1µM*,-24.1%
COc1cc(OC)cc(C(=O)NCC2CCCN(Cc3cccc(C(C)=O)c3)C2)c1 (stereo not given),-11.3%,8.1,2.1%,-10.1%,7.5%,-0.6%
c1ccc(CNc2ncncc2-c2ccc3c(c2)OCO3)cc1,?,/,1.1%,?,-34.5%,/
CCCCC[C@H]1CN(C2CCCCC2)C(=O)[C@@H]1CC(=O)NCc1ccccc1,11.2µM*,?,-8.6%,12.6µM*!,-0.7%,-4.1%
COc1ccc2[nH]c(=O)c(CN(C3CCCCC3)C(c3nnnn3Cc3ccco3)C(C)C)cc2c1 (stereo not given),11.6µM*,-93.2*,1.9%,?,0.8%,?
CCOc1ccc(S(=O)(=O)Nc2ccc3c(c2)c2c(n3S(=O)(=O)c3ccc(OCC)cc3)CCCC2=O)cc1,/,/,5.0%,/,5.6%,-7.6%
Cc1ccc(-n2c(-c3ccc(Cl)cc3)n[nH]c2=S)c(C)c1,-6.6%,27.3,1.12µM*,-5.4%,1.41µM*,-3.7%
COc1ccc(OC)c(NC(=O)C23CC4CC(C2)CC(n2cnc(Br)n2)(C4)C3)c1,11.2µM*,2.6,1.8%,10µM*,-5.1%,-17.5%
